This is an account of results in ChEMBL document CHEMBL4296182, “CO-ADD screening of NIH NCI Diversity Set V”.

For part of these data: Results with a measured potency or affinity are listed apart.

The subject of one experiment is Staphylococcus aureus. As to the kind of experiment: Antibacterial activity against Staphylococcus aureus MRSA ATCC 43300 (CO-ADD:GP_020); MIC in CAMBH media using NBS plates, by Resazurin F(560/590). It counts as functional. As to conditions: Concentration 20 uM, ASSAY_TEST Inhibition of Bacterial Growth, detection method Resazurin, Fluorescence (ex560/em590), MEDIA CAMHB, plate type 384well, CORNING #3640, time 18 hr.

For a further experiment, the system named is Acinetobacter baumannii. As to the kind of experiment: Antibacterial activity against Acinetobacter baumannii ATCC 19606 (CO-ADD:GN_034); MIC in CAMBH media using NBS plates, by Resazurin F(560/590). The format is functional. As to conditions: Concentration 20 uM, ASSAY_TEST Inhibition of Bacterial Growth, detection method Resazurin, Fluorescence (ex560/em590), MEDIA CAMHB, plate type 384well, CORNING #3640, time 18 hr. On the technique in general: Resazurin is reduced to fluorescent resorufin, in cell work by metabolically active cells.

In another experiment the test system is Escherichia coli. The experiment is described as follows: Antibacterial activity against Escherichia coli ATCC 25922 (CO-ADD:GN_001); MIC in CAMBH media using NBS plates, by Resazurin F(560/590). The format is functional. As to conditions: Concentration 20 uM, ASSAY_TEST Inhibition of Bacterial Growth, detection method Resazurin, Fluorescence (ex560/em590), MEDIA CAMHB, plate type 384well, CORNING #3640, time 18 hr.

A further experiment relates to Klebsiella pneumoniae. As to conditions: Concentration 20 uM; ASSAY_TEST Inhibition of Bacterial Growth; detection method Absorption (OD600); MEDIA CAMHB; plate type 384well; NBS; CORNING #3640; time 18 hr.
The test system of a further experiment is Candida albicans. As to conditions: 20 µM.
Another experiment relates to Cryptococcus neoformans. The note with it: Concentration 20 uM; ASSAY_TEST Inhibition of Fungal Growth; detection method Resazurin; Absorption (OD600-OD570); plate type 384well; NBS; CORNING #3640.

For the compound `Cc1ccc(NC(=O)N2CCCCC2)cc1NC(=O)N1CCCCC1`, the Inhibition (usually the relative decrease from the control value, in per cent) was -1.56% with Staphylococcus aureus; 7.43% in the experiment on Acinetobacter baumannii; 3.01% with Escherichia coli; 16.93% in the experiment with Klebsiella pneumoniae; 3.17% in the experiment on Candida albicans; 1.83% in the experiment on Cryptococcus neoformans.
In the case of `CCCCNc1cc(Cl)nc(N)n1`, the Inhibition in the experiment with Staphylococcus aureus is 19.23%; in the experiment on Acinetobacter baumannii, -9.43%; in the experiment with Escherichia coli it was 4.85%; in the experiment on Klebsiella pneumoniae, 9.91%; in the experiment with Candida albicans, 0.7%; with Cryptococcus neoformans, -8.27%.
Turning to `COc1c(C=O)c2c(c(OC)c1OC)-c1ccc(OC)c(=O)cc1[C@@H](NC(C)=O)CC2`, the Inhibition in the experiment on Staphylococcus aureus was -5.44%; with Acinetobacter baumannii, -11.93%; in the experiment on Escherichia coli, 15.89%; in the experiment with Klebsiella pneumoniae it was 9.96%; with Candida albicans it was 0.57%; with Cryptococcus neoformans it was -7.77%.
Turning to `O=C(Nc1cccc([N+](=O)[O-])c1)c1ccc2ccccc2c1O`, the Inhibition in the experiment with Staphylococcus aureus was 0.95%; in the experiment with Acinetobacter baumannii, -11.75%; in the experiment on Escherichia coli, 6.76%; in the experiment on Klebsiella pneumoniae it was 12.38%; with Candida albicans, 3.5%; in the experiment on Cryptococcus neoformans, 4.47%.
For the compound `O=S1(=O)CCC(N(/N=C/c2ccco2)c2ccccc2)C1` (stereo not given), the Inhibition with Staphylococcus aureus was 6.29%; in the experiment with Acinetobacter baumannii, -4.36%; with Escherichia coli, -3.36%; with Klebsiella pneumoniae, 6.93%; in the experiment with Candida albicans, -2.37%; in the experiment with Cryptococcus neoformans it was -1.06%.
As to `Cc1cc(=O)c2c(o1)C(=O)c1occc1C2=O`, the Inhibition in the experiment on Staphylococcus aureus was -16.99%; in the experiment with Acinetobacter baumannii it was -9.35%; in the experiment on Escherichia coli, -16.26%; in the experiment with Klebsiella pneumoniae it was 2.36%; with Candida albicans it was 7.04%; in the experiment on Cryptococcus neoformans it was 24.84%.
In the case of `COC(=O)CC1(C(=O)OC)Nc2cc(Cl)c(Cl)cc2S(=O)(=O)N1O` (stereo not given), the Inhibition in the experiment with Staphylococcus aureus was found to be 8.27%; in the experiment on Acinetobacter baumannii it was 11.98%; in the experiment on Escherichia coli it was 7.08%; with Klebsiella pneumoniae it was 10.44%; in the experiment with Candida albicans, 3.58%; in the experiment on Cryptococcus neoformans it was 3.59%.
With `CC1CN(CCN2CC(C)N(C=O)CC2C)C(C)CN1C=O` (stereo not given), the Inhibition with Staphylococcus aureus is -7.66%; in the experiment on Acinetobacter baumannii it was -6.52%; with Escherichia coli, -13.71%; in the experiment on Klebsiella pneumoniae, 5.89%; in the experiment with Candida albicans, 1.99%; with Cryptococcus neoformans, 25.73%.
Consider `CCCCCc1cc(O)nc(S)n1`, for which the Inhibition is 5.4% in the experiment with Staphylococcus aureus; -7.23% in the experiment with Acinetobacter baumannii; 3.05% with Escherichia coli; 2.8% in the experiment on Klebsiella pneumoniae; 1.05% in the experiment with Candida albicans; -4.11% in the experiment with Cryptococcus neoformans.
As for `CC1=C(O)C(=O)C(c2c(C)cc(C)c(Br)c2C)=C(O)C1=O`, the Inhibition in the experiment with Staphylococcus aureus is 15.91%; in the experiment on Acinetobacter baumannii, 1.25%; in the experiment with Escherichia coli it was 4.64%; in the experiment with Klebsiella pneumoniae, 20.53%; in the experiment with Candida albicans it was 19.7%; with Cryptococcus neoformans, -3.3%.
On to `CCOC(=O)c1cc[nH]c1CC(=O)NC`, for which the Inhibition was 7.18% in the experiment on Staphylococcus aureus; 12.41% in the experiment on Acinetobacter baumannii; -1.94% in the experiment on Escherichia coli; 10.9% in the experiment with Klebsiella pneumoniae; 1.71% with Candida albicans; -10.3% with Cryptococcus neoformans.
As for `Nc1ccc(/N=N/c2ccccc2Cl)c(N)n1`, the Inhibition in the experiment on Staphylococcus aureus is 4.22%; with Acinetobacter baumannii, -1.2%; with Escherichia coli it was 2.51%; with Klebsiella pneumoniae it was 18.4%; in the experiment on Candida albicans, 14.2%; with Cryptococcus neoformans, -16.58%.
Take `Cn1c(=O)c2nc(COc3ccc(C(C)(C)C)cc3)[nH]c2n(C)c1=O`: the Inhibition in the experiment with Staphylococcus aureus is -1.06%; in the experiment with Acinetobacter baumannii, -14.84%; in the experiment with Escherichia coli, 1.91%; in the experiment with Klebsiella pneumoniae it was 9.47%; in the experiment on Candida albicans, 3.68%; in the experiment with Cryptococcus neoformans it was -17.46%.
`O=C1C2CC3N1CCC31c3ccccc3-n3c1c2ccc3=O` (stereo not given): the Inhibition with Staphylococcus aureus was 27.56%; with Acinetobacter baumannii it was -3.15%; with Escherichia coli, 6.22%; with Klebsiella pneumoniae it was 13.77%; in the experiment with Candida albicans, 5.53%; in the experiment with Cryptococcus neoformans, -4.11%.
In the case of `COC1=CC(C)C2CC3OC(O)CC4C(C)=C(OC)C(=O)C(C2(C)C1=O)C34C` (stereo not given), the Inhibition in the experiment on Staphylococcus aureus was 7.24%; in the experiment with Acinetobacter baumannii it was 8.28%; in the experiment with Escherichia coli, -3.89%; with Klebsiella pneumoniae it was 9.99%; with Candida albicans, 3.92%; in the experiment with Cryptococcus neoformans, 7.39%.
Turning to `CC1(C)N=C(N)N=C(N)N1c1ccc(OCCCOc2ccccc2)c(Cl)c1.CCS(=O)(=O)O`, the Inhibition in the experiment with Staphylococcus aureus was 10.6%; in the experiment with Acinetobacter baumannii, -13.57%; in the experiment on Escherichia coli, 15.29%; with Klebsiella pneumoniae it was 12.4%; in the experiment on Candida albicans it was -0.44%; in the experiment on Cryptococcus neoformans, -3.49%.
`Cc1cc(/C=C2\SC(=S)NC2=O)cc(C)c1O`: the Inhibition in the experiment on Staphylococcus aureus is -3.17%; with Acinetobacter baumannii it was -16.06%; in the experiment with Escherichia coli it was 6.56%; with Klebsiella pneumoniae it was 6.27%; with Candida albicans, 8.55%; with Cryptococcus neoformans, -10.24%.
Consider `CCc1ccc(CCN2C(=O)c3ccccc3C2=O)nc1`, for which the Inhibition in the experiment on Staphylococcus aureus is 9.03%; in the experiment with Acinetobacter baumannii, 4.62%; with Escherichia coli it was -1.52%; in the experiment on Klebsiella pneumoniae, 17.62%; in the experiment with Candida albicans it was 2.59%; in the experiment with Cryptococcus neoformans it was -6.09%.
For `Cc1ccc(Nc2nnc(S)s2)cc1F`, the Inhibition is -5.24% in the experiment on Staphylococcus aureus; -6.73% with Acinetobacter baumannii; 5.51% in the experiment on Escherichia coli; 11.86% in the experiment with Klebsiella pneumoniae; 12.1% in the experiment on Candida albicans; 17.67% in the experiment with Cryptococcus neoformans.
For the compound `NS(=O)(=O)c1ccc(NC(=S)NC(=O)c2ccco2)cc1`, the Inhibition with Staphylococcus aureus was 17.92%; in the experiment on Acinetobacter baumannii, 4.84%; in the experiment on Escherichia coli, 10.07%; in the experiment with Klebsiella pneumoniae, 4.06%; with Candida albicans it was 1.47%; in the experiment with Cryptococcus neoformans, -12.16%.
As for `ON=C(NCc1ccccc1)c1ccccc1`, the Inhibition is -15.15% with Staphylococcus aureus; 6.48% in the experiment with Acinetobacter baumannii; -18.65% in the experiment on Escherichia coli; 2.92% with Klebsiella pneumoniae; -0.43% with Candida albicans; 19.05% in the experiment on Cryptococcus neoformans.
Regarding `O=C1NC(=O)C(Cc2ccccc2)(c2cccnc2)N1` (stereo not given), the Inhibition stood at 33.81% in the experiment with Staphylococcus aureus; 2.65% in the experiment on Acinetobacter baumannii; 15.22% in the experiment with Escherichia coli; 9.85% with Klebsiella pneumoniae; 7.24% with Candida albicans; 16.94% in the experiment on Cryptococcus neoformans.
`COc1ccccc1N=NNc1ccccc1OC`: the Inhibition is 15.47% with Staphylococcus aureus; -0.02% in the experiment on Acinetobacter baumannii; 3.88% with Escherichia coli; 9.87% in the experiment with Klebsiella pneumoniae; 2.77% in the experiment on Candida albicans; -8.49% with Cryptococcus neoformans.
Take `Oc1ccnc(Nc2ccc(Cl)cc2)n1`: the Inhibition in the experiment with Staphylococcus aureus is 11.15%; in the experiment with Acinetobacter baumannii, -11.5%; in the experiment on Escherichia coli it was 6.59%; in the experiment with Klebsiella pneumoniae it was -5.88%; in the experiment on Candida albicans, 0.12%; with Cryptococcus neoformans, -10.08%.
On to `CC1CC(C)(C)NC2(CCCC2)N1` (stereo not given), for which the Inhibition with Staphylococcus aureus is 12.12%; in the experiment with Acinetobacter baumannii, -5.32%; in the experiment with Escherichia coli, 5.91%; in the experiment on Klebsiella pneumoniae, 11.32%; in the experiment with Candida albicans, -0.15%; in the experiment with Cryptococcus neoformans, -4.43%.
